Screening data as filed in PubChem BioAssay.
MARV entry inh: qHTS for inhibitors of binding or entry into cells for Marburg Virus. Marburg virus pseudotyped entry inhibition, cell reporter. Potency, µM (titrated, usually from 37.8 µM), inactives show at the highest dose activity change, negative = inhibition, actives largely listed as inhibitors. 300,000 tested, 1.8% active. AID 540276, 2011; calls by dose curve; tested in HEK293 cells; note: potency is the fitted concentration of half-maximal effect; % is set by controls: 0 for no effect and ±100 for the full control effect
Shiga inhibitor: A qHTS for Small Molecule Inhibitors of Shiga Toxin; Vero cells, Shiga toxin protein synthesis inhibition reporter; inhibition, % at 38.7 µM; 290,000 tested, 9.2% active; AID 2315, 2010; in the data active = inhibition mostly above about 28%, no sharp cut-off; inactive = mostly below about 43%; note: 0% is about no effect
AMA1-RON2 inh: qHTS for Inhibitors of AMA1-RON; Towards Development of Antimalarial Drug Lead: Primary Screen; 360,000 tested, 0.2% active; Potency, µM (highest dose often 58.2 µM), for inactives: at the highest dose activity change, negative = inhibition, usual class: inhibitors; AlphaScreen AMA1-biotinylated RON2 peptide binding; AID 720542, 2013; Plasmodium falciparum AMA1 (3D7) - RON2 peptide interaction; active = well fitted inhibition curve with a large enough effect; inconclusive = small, poorly fitted or top-dose-only effect; inactive = no such curve, though single readings can be large or run the other way;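 note: potency is the fitted concentration of half-maximal effect; 0% = vehicle wells and -100% = peptide control; nearly all actives have a fitted effect of over 45% in size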
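AMA1 (3D7) with his tag at 25 nM final met compounds first, then biotinylated RON2 peptide at 25 nM; detection used donor plus acceptor beads, 10 µg/mL apiece, read by AlphaScreen after 30 min at room temperature.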
LASV entry inh: qHTS for Inhibitors of binding or entry into cells for Lassa Virus; 300,000 tested, 1.2% active; AID 540256, 2011; Lassa virus pseudotype entry inhibition, cell reporter; Potency, µM (doses to about 37.9 µM), for the others: at the highest dose activity change, negative = inhibition, hits mostly inhibitors; calls by dose curve; tested in HEK293 cells; note: potency is the fitted concentration of half-maximal effect; % is set by controls: 0 for no effect and ±100 for the full control effect; nearly all actives have a fitted effect of over 50% in size
Cycloheximide cs: Cycloheximide Counterscreen for Small Molecule Inhibitors of Shiga Toxin | cell reporter, cycloheximide protein synthesis inhibition counterscreen | max response, % | 300,000 tested, 12% active; in the data active = max response mostly above about 13%, no sharp cut-off; inactive = mostly below about 14%; note: read at 38.3 µM for the half of the compounds with a filed dose; 0% is about no effect
Active calls of the source: *; ? = inconclusive; nt = no result given; + = active, no number; [ ] = dose if it differs, or a comment. Many of the other results were omitted from the sample, so hits are more common in it than they were.

SMILES | MARV entry inh | Shiga inhibitor | AMA1-RON2 inh | LASV entry inh | Cycloheximide cs
CC1(C(=O)OCC(=O)Nc2ccccc2)CC1(Cl)Cl (stereo not given) | ? | 67* | 2% | 1% | 34*
Cc1nn2c(=O)c(NC(=O)c3ccc(F)cc3)cnc2s1 | -8% | 16 | 15% | 3% | -2
OC(CN1CCCCC1)Cn1c2ccc(Cl)cc2c2cc(Cl)ccc21 (stereo not given) | 10µM* | 3 | -22% | -29% | -3
COc1cccc2c1[C@H](C=Cc1ccccc1)[C@@H]([C@H](O)CN=[N+]=[N-])OC2 | -5%[14.2 µM] | nt | nt | nt | nt
CCn1cc(C(=O)N2CCN(c3cccc(Cl)c3)CC2)c(=O)c2cc(S(=O)(=O)N3CCOCC3)ccc21 | ? | nt | nt | -15%[46.1 µM] | nt
COc1ccc(/C=N/OCC(=O)Nc2nc3ccccc3s2)cc1OC | 15% | 13 | 16% | 0% | 20*
CC(=O)N1CCC(C(=O)N2c3ccccc3N=C(c3ccc4c(c3)OCO4)C2C(=O)NCc2ccccc2)CC1 (stereo not given) | nt | nt | 2% | nt | nt
COC(=O)c1ccc(CSc2nc(N)cc(N)n2)cc1 | -3% | 53* | -7% | 23% | 36*
Cc1occc1C(=O)Nc1ccccc1 | nt | 33* | nt | nt | 28*
COc1ccc(C(CCNCc2ccc(N(C)C)cc2)c2ccccc2OC)cc1 (stereo not given) | ? | 1 | 13µM* | 16µM* | -3
Cc1onc(-c2ccccc2Cl)c1C(=O)Nc1ccccc1C(=O)NC(C)C | 9.2µM* | -2 | -9% | ? | -4
Brc1ccc2oc(-c3ccn[nH]3)cc2c1 | -16%[46.1 µM] | 119* | -9% | ? | 70*
C(=C\c1nccc2c1[nH]c1ccccc12)/c1ccccc1 | nt | 85* | 53% | nt | 33*
Cc1ccc(Cn2c(=O)n(CCc3ccccc3)c(=O)c3c(C)c(C)sc32)cc1 | 1%[46.1 µM] | nt | nt | 12%[46.1 µM] | nt
COc1ccc([C@H]2C(C#N)=C(SC)NC3=C2C(=O)CC(C)(C)C3)cc1 | -8% | nt | nt | nt | nt
COCC1CCN(C(=O)c2cc(COc3ccc(OC)cc3Cl)on2)C1 (stereo not given) | nt | nt | -10% | nt | nt
CN(C)C(=O)CSc1ncccc1-c1nc2ccccc2[nH]1 | 0% | -8 | -9% | 6% | 1
Clc1nc2ccccc2cc1-c1nnn(-c2ccccc2)n1 | nt | 59* | -5% | nt | 46*
Cc1ccc(NC(=S)C2=C(O)c3sccc3N(C)S2(=O)=O)cc1 | -6%[46.1 µM] | 31 | 46% | -24% | 19*
Cc1cccc(-c2cc(N)n(-c3ccccc3)n2)c1 | ? | 65* | -20% | ? | 45*
COc1ccc(/C=N/n2c(-c3cc(C)[nH]n3)n[nH]c2=S)cc1 | 0% | 6 | 53% | ? | -2
Cc1ccc(NC(=O)CSc2nnc(-c3cc4occc4n3C)n2-c2ccccc2C)c(C)c1 | nt | nt | nt | -23%[46.1 µM] | nt
CCc1ccc(NC(=O)Cn2c(=O)n(-c3cc(OC)c(OC)c(OC)c3)c(=O)c3ccccc32)cc1 | -2%[46.1 µM] | nt | nt | 7%[46.1 µM] | nt
O=C(NCc1cccnc1)c1nn(-c2ccccc2F)nc1CO | 12%[46.1 µM] | nt | nt | 4%[46.1 µM] | nt
CC1=NN(C(N)=S)C(=O)C1N=Nc1c(Cl)cc([N+](=O)[O-])cc1Cl (stereo not given) | nt | 27* | 35% | nt | 18*
SMILES | MARV entry inh | Shiga inhibitor | AMA1-RON2 inh | LASV entry inh | Cycloheximide cs
CC1CCCC(C)N1C(=O)COc1ccc(C(=O)N/N=C/c2ccc(C(=O)O)cc2)cc1 (stereo not given) | -7%[46.1 µM] | -5 | -4% | 1%[46.1 µM] | 6
C=CCn1c(NCc2ccccc2OC)nc2ccccc21 | nt | 32 | 0% | nt | 18*
Cc1ccc2[nH]c(-c3ccccc3)c(CN(C)C)c(=O)c2c1 | -4% | 46 | 6% | -3% | 41*
Cc1[nH]n(C(N)=S)c(=O)c1N=Nc1cccc(Cl)c1 | nt | 60* | 127% | nt | 32*
ClCc1cc2ccccc2nc1Cl | -6%[46.1 µM] | 9 | -1% | -16% | -2
Fc1ccc(C2CC(c3ccco3)=Nc3ccccc3S2)cc1 (stereo not given) | nt | 25 | -17% | nt | 10
N#Cc1c(-c2ccc(Cl)cc2)ccnc1N1CCOCC1 | ? | 46* | 26% | -12%[46.1 µM] | 26*
O=C(/C=C/c1ccc2c(c1)OCO2)Nc1nc(-c2ccccc2)cs1 | ? | 39 | -11% | -27% | 2
COc1ccc(-c2cc(C(F)(F)F)nc(SCCC(=O)Nc3cccc(O)c3)n2)cc1 | ? | nt | nt | 14%[46.1 µM] | nt
COc1ccc(NC(=O)CSc2nc3ccccc3c(=O)n2CCC(=O)NC2CCCCC2)c(OC)c1 | nt | nt | nt | 9%[46.1 µM] | nt
COc1ccc(CN(C)CC(=O)Nc2cc(OC)c([N+](=O)[O-])cc2C)c(OC)c1 | ? | -5 | 20%[2.32 µM] | ? | -4
CC(=O)NCCC1CCN(C(=O)c2cc(COc3ccc(C)nc3)on2)CC1 | 1%[46.1 µM] | -6 | -7% | -8%[46.1 µM] | -2
O=C(NCCCn1ccnc1)C(=O)Nc1ccccc1 | -3%[46.1 µM] | 28 | -4% | nt | 16*
COC(=O)c1cc(C)nc2c1c(=O)nc(SCc1cccc(C(F)(F)F)c1)n2C1CC1 | nt | nt | nt | 9%[46.1 µM] | nt
N#C/C(=C/c1ccc([N+](=O)[O-])cc1)C(=O)Nc1ccccc1O | ? | 74* | 40% | 14% | 62*
NS(=O)(=O)c1ccc(CCNC(=O)c2ccc(=O)[nH]c2)cc1 | 15%[46.1 µM] | -8 | -4% | 12% | -3
COc1ccc(Cl)cc1N(C)C(=O)c1ccc2c(=O)n3c(nc2c1)CCCCC3 | 3%[46.1 µM] | nt | nt | -6%[46.1 µM] | nt
O=C(NCCN1C(=O)S/C(=C\c2ccc(F)cc2)C1=O)c1cccc(S(=O)(=O)N2CCOCC2)c1 | -37% | + | -3% | 1% | 69*
Cc1nc2ccc(NC(=O)c3ccccc3)cc2s1 | -15% | 108* | 10% | 7% | 30*
COc1ccc(C2=C(CN(C)C)C(c3ccccc3)c3ccccc3O2)cc1 (stereo not given) | ? | -3 | ? | 13µM* | -5
N#Cc1ccc(-c2csc(NNC(=O)c3ccc(Br)cc3)n2)cc1 | ? | 16 | 13% | -21% | 6
COCCNC(=O)c1n[nH]c2ccccc12 | ? | 57 | 20% | -2%[46.1 µM] | 31*
COc1ccc(Nc2nc(-c3cccnc3)cs2)c(OC)c1 | -2% | 38* | -23% | 7% | 37*
COc1ccc(OCc2cc(C(=O)N3C[C@@H](C)O[C@@H](C)C3)no2)c(Cl)c1 | ? | 94* | -2% | 1% | 40*
C=C(C)Cn1cnc2c(oc3nc4c(cc32)CCCC4)c1=O | nt | 46* | 2% | nt | 33*
SMILES | MARV entry inh | Shiga inhibitor | AMA1-RON2 inh | LASV entry inh | Cycloheximide cs
O=c1cc(-c2ccccc2)[nH]n1-c1nc2ccccc2[nH]1 | ? | 21 | -16% | ? | 5
Cc1ccc(-c2cn(-c3ccccc3)c(=S)[nH]2)cc1C | ? | 113* | 37% | ? | 64*
COC(=O)c1c(NC(=O)CN2CCC3(O)CCCCC3C2c2cc(OC)ccc2OC)sc(C)c1C (stereo not given) | 15µM* | 11 | -29% | 7.9µM* | -3
CSc1ccc(C(=O)N2CCC(CCC(=O)NCc3ccc(F)cc3)CC2)cc1 | nt | -2 | 0% | nt | -2
COc1ccccc1N1CCN(c2nc(-c3ccc(C)cc3)nc3ccccc23)CC1 | nt | nt | nt | 1%[46.1 µM] | nt
CCCC(=O)Nc1nnc(SCC)s1 | 3% | 38* | -12% | 11% | 19*
